# In the supplement of paper PMC12282887:
# ± gives the standard deviation of the averaged measurements.
# What was measured:
# Experiment in all cases: promoter activity interaction Z-score (Lux/OD deviation from empty-vector control); higher = stronger promoter induction by the compound
# [1] = tested on: E. coli BW25113 acrABp lux reporter
# Procedure, shortened: (§1)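 Wild-type E. coli BW25113 and three single-gene deletion strains, each carrying a low-copy luxCDABE promoter reporter, were grown at 37°C in 40 µl LB Lennox per well of a 384-well plate. Every compound was applied at four 1:2 dilutions in biological duplicates, and OD600 and luminescence were read every 30 min for 12 h. Integration covered 0–8 h for wild type and 1–9 h for deletion strains, and wells under 10% of the median growth value were removed. Scores are Z-transformed residuals of growth-normalised luminescence fitted against a control.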
# [2] = tested on: E. coli BW25113 marRABp lux reporter
# Procedure, shortened: as §1
# [3] = tested on: E. coli BW25113 micFp lux reporter
# Procedure, shortened: as §1
# [4] = tested on: E. coli BW25113 ompFp lux reporter
# Procedure, shortened: as §1
# [5] = tested on: E. coli BW25113 robp lux reporter
# Procedure, shortened: as §1
# [6] = tested on: E. coli BW25113 soxSp lux reporter
# Procedure, shortened: as §1
# [7] = tested on: E. coli BW25113 tolCp lux reporter
# Procedure, shortened: as §1
# [8] = 3.2 µg/ml, genetic background: wild type
# [9] = 3.2 µg/ml, genetic background: ΔmarA
# [10] = 3.2 µg/ml, genetic background: Δrob
# [11] = 3.2 µg/ml, genetic background: ΔsoxS
# [12] = 6.3 µg/ml, genetic background: wild type
# [13] = 6.3 µg/ml, genetic background: ΔmarA
# [14] = 6.3 µg/ml, genetic background: Δrob
# [15] = 6.3 µg/ml, genetic background: ΔsoxS
# [16] = 12.7 µg/ml, genetic background: wild type
# [17] = 12.7 µg/ml, genetic background: ΔmarA
# [18] = 12.7 µg/ml, genetic background: Δrob
# [19] = 12.7 µg/ml, genetic background: ΔsoxS
# [20] = 25.3 µg/ml, genetic background: wild type
# [21] = 25.3 µg/ml, genetic background: ΔmarA
# [22] = 25.3 µg/ml, genetic background: Δrob
# [23] = 25.3 µg/ml, genetic background: ΔsoxS
smiles,measurement,setting,value
Cc1cc(NS(=O)(=O)c2ccc(N)cc2)no1 [Sulfamethoxazole],promoter activity interaction Z-score,[1]; [8],-0.0765 ± 0.27
same,promoter activity interaction Z-score,[1]; [9],0.689 ± 0.77
same,promoter activity interaction Z-score,[1]; [10],-0.221 ± 0.15
same,promoter activity interaction Z-score,[1]; [11],-0.171 ± 0.12
same,promoter activity interaction Z-score,[1]; [12],-0.0766 ± 0.0099
same,promoter activity interaction Z-score,[1]; [13],0.146 ± 0.35
same,promoter activity interaction Z-score,[1]; [14],-0.0332 ± 0.079
same,promoter activity interaction Z-score,[1]; [15],-0.186 ± 0.085
same,promoter activity interaction Z-score,[1]; [16],0.0229 ± 0.067
same,promoter activity interaction Z-score,[1]; [17],0.358 ± 0.25
same,promoter activity interaction Z-score,[1]; [18],0.21 ± 0.21
same,promoter activity interaction Z-score,[1]; [19],0.0418 ± 0.11
same,promoter activity interaction Z-score,[1]; [20],0.696 ± 0.24
same,promoter activity interaction Z-score,[1]; [21],2.36 ± 1.9
same,promoter activity interaction Z-score,[1]; [22],1.91 ± 0.82
same,promoter activity interaction Z-score,[1]; [23],1.07 ± 0.6
same,promoter activity interaction Z-score,[2]; [8],0.00674 ± 0.34
same,promoter activity interaction Z-score,[2]; [9],0.0321 ± 0.081
same,promoter activity interaction Z-score,[2]; [10],0.113 ± 0.29
same,promoter activity interaction Z-score,[2]; [11],-0.135 ± 0.18
same,promoter activity interaction Z-score,[2]; [12],0.078 ± 0.084
same,promoter activity interaction Z-score,[2]; [13],0.138 ± 0.34
same,promoter activity interaction Z-score,[2]; [14],0.302 ± 0.037
same,promoter activity interaction Z-score,[2]; [15],0.0733 ± 0.34
same,promoter activity interaction Z-score,[2]; [16],0.411 ± 0.27
same,promoter activity interaction Z-score,[2]; [17],0.542 ± 0.015
same,promoter activity interaction Z-score,[2]; [18],0.6901 ± 0.0031
same,promoter activity interaction Z-score,[2]; [19],0.275 ± 0.14
same,promoter activity interaction Z-score,[2]; [20],0.782 ± 0.098
same,promoter activity interaction Z-score,[2]; [21],1.15 ± 0.06
same,promoter activity interaction Z-score,[2]; [22],1.2 ± 0.13
same,promoter activity interaction Z-score,[2]; [23],1.31 ± 0.61
same,promoter activity interaction Z-score,[3]; [8],0.243 ± 0.46
same,promoter activity interaction Z-score,[3]; [9],-0.0615 ± 0.078
same,promoter activity interaction Z-score,[3]; [10],0.056 ± 0.14
same,promoter activity interaction Z-score,[3]; [11],-0.0348 ± 0.3
same,promoter activity interaction Z-score,[3]; [12],0.103 ± 0.45
same,promoter activity interaction Z-score,[3]; [13],-0.116 ± 0.015
same,promoter activity interaction Z-score,[3]; [14],0.146 ± 0.091
same,promoter activity interaction Z-score,[3]; [15],0.0657 ± 0.36
same,promoter activity interaction Z-score,[3]; [16],0.21 ± 0.55
same,promoter activity interaction Z-score,[3]; [17],0.0105 ± 0.057
same,promoter activity interaction Z-score,[3]; [18],0.372 ± 0.13
same,promoter activity interaction Z-score,[3]; [19],0.279 ± 0.24
same,promoter activity interaction Z-score,[3]; [20],0.861 ± 0.2
same,promoter activity interaction Z-score,[3]; [21],-0.421 ± 0.013
same,promoter activity interaction Z-score,[3]; [22],0.736 ± 0.28
same,promoter activity interaction Z-score,[3]; [23],0.648 ± 0.11
same,promoter activity interaction Z-score,[4]; [8],1.17 ± 0.96
same,promoter activity interaction Z-score,[4]; [9],0.735 ± 0.72
same,promoter activity interaction Z-score,[4]; [10],0.192 ± 0.73
same,promoter activity interaction Z-score,[4]; [11],0.202 ± 0.47
same,promoter activity interaction Z-score,[4]; [12],0.748 ± 0.53
same,promoter activity interaction Z-score,[4]; [13],0.504 ± 0.34
same,promoter activity interaction Z-score,[4]; [14],0.735 ± 0.12
same,promoter activity interaction Z-score,[4]; [15],0.441 ± 0.62
same,promoter activity interaction Z-score,[4]; [16],1.51 ± 1.2
same,promoter activity interaction Z-score,[4]; [17],1.32 ± 0.24
same,promoter activity interaction Z-score,[4]; [18],1.71 ± 0.49
same,promoter activity interaction Z-score,[4]; [19],1.17 ± 0.39
same,promoter activity interaction Z-score,[4]; [20],2.06 ± 0.7
same,promoter activity interaction Z-score,[4]; [21],2.26 ± 0.076
same,promoter activity interaction Z-score,[4]; [22],3.31 ± 1.6
same,promoter activity interaction Z-score,[4]; [23],1.97 ± 1.8
same,promoter activity interaction Z-score,[5]; [8],0.934 ± 0.15
same,promoter activity interaction Z-score,[5]; [9],0.341 ± 0.082
same,promoter activity interaction Z-score,[5]; [10],0.297 ± 1.1
same,promoter activity interaction Z-score,[5]; [11],-0.129 ± 0.16
same,promoter activity interaction Z-score,[5]; [12],0.764 ± 0.4
same,promoter activity interaction Z-score,[5]; [13],0.234 ± 0.17
same,promoter activity interaction Z-score,[5]; [14],0.557 ± 0.64
same,promoter activity interaction Z-score,[5]; [15],0.243 ± 0.13
same,promoter activity interaction Z-score,[5]; [16],1.5 ± 0.42
same,promoter activity interaction Z-score,[5]; [17],1.47 ± 0.23
same,promoter activity interaction Z-score,[5]; [18],0.701 ± 0.021
same,promoter activity interaction Z-score,[5]; [19],0.407 ± 1.1
same,promoter activity interaction Z-score,[5]; [20],3.24 ± 0.095
same,promoter activity interaction Z-score,[5]; [21],0.76 ± 0.27
same,promoter activity interaction Z-score,[5]; [22],3.24 ± 0.084
same,promoter activity interaction Z-score,[5]; [23],3.15 ± 1.5
same,promoter activity interaction Z-score,[6]; [8],-0.125 ± 0.029
same,promoter activity interaction Z-score,[6]; [9],-0.2505 ± 0.00087
same,promoter activity interaction Z-score,[6]; [10],-0.453 ± 0.05
same,promoter activity interaction Z-score,[6]; [11],-0.491 ± 0.32
same,promoter activity interaction Z-score,[6]; [12],-0.197 ± 0.018
same,promoter activity interaction Z-score,[6]; [13],-0.00904 ± 0.067
same,promoter activity interaction Z-score,[6]; [14],-0.169 ± 0.057
same,promoter activity interaction Z-score,[6]; [15],-0.482 ± 0.4
same,promoter activity interaction Z-score,[6]; [16],-0.385 ± 0.017
same,promoter activity interaction Z-score,[6]; [17],-0.102 ± 0.16
same,promoter activity interaction Z-score,[6]; [18],-0.194 ± 0.12
same,promoter activity interaction Z-score,[6]; [19],-0.0885 ± 0.49
same,promoter activity interaction Z-score,[6]; [20],-0.318 ± 0.11
same,promoter activity interaction Z-score,[6]; [21],-0.113 ± 0.15
same,promoter activity interaction Z-score,[6]; [22],-0.388 ± 0.03
same,promoter activity interaction Z-score,[6]; [23],-0.495 ± 0.81
same,promoter activity interaction Z-score,[7]; [8],1.21 ± 0.56
same,promoter activity interaction Z-score,[7]; [9],-0.16 ± 0.5
same,promoter activity interaction Z-score,[7]; [10],-0.33 ± 1
same,promoter activity interaction Z-score,[7]; [11],-0.705 ± 0.53
same,promoter activity interaction Z-score,[7]; [12],-0.676 ± 0.91
same,promoter activity interaction Z-score,[7]; [13],1.17 ± 0.5
same,promoter activity interaction Z-score,[7]; [14],0.87 ± 0.48
same,promoter activity interaction Z-score,[7]; [15],-0.0792 ± 0.033
same,promoter activity interaction Z-score,[7]; [16],-0.0116 ± 0.8
same,promoter activity interaction Z-score,[7]; [17],0.0751 ± 0.68
same,promoter activity interaction Z-score,[7]; [18],0.998 ± 0.39
same,promoter activity interaction Z-score,[7]; [19],0.466 ± 1
same,promoter activity interaction Z-score,[7]; [20],1.95 ± 0.023
same,promoter activity interaction Z-score,[7]; [21],0.663 ± 1.2
same,promoter activity interaction Z-score,[7]; [22],0.663 ± 0.22
same,promoter activity interaction Z-score,[7]; [23],1.64 ± 0.21
